The panel holds about 83,000 compounds, 20% with a hit somewhere; the sample as a whole holds those more often.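 Method: cells in 96-well plates; compound added at one concentration; 48 h incubation; percent growth measured; values under 10 scored active.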 Values without a mark were called inactive. Activity calls are given as the source filed them.
Assays:
Assay in all cases: NCI-60 one-dose screen, 48 h (100 = growth as untreated, 0 = no growth, -100 = all killed)
Settings in all cases: 10 µM
HT29 colon = system: HT29 colon
SNB-75 CNS = system: SNB-75 CNS
SNB-19 CNS = system: SNB-19 CNS
U251 CNS = system: U251 CNS
PC-3 prostate = system: PC-3 prostate
SK-MEL-5 melanoma = system: SK-MEL-5 melanoma
UACC-62 melanoma = system: UACC-62 melanoma
LOX IMVI melanoma = system: LOX IMVI melanoma
SK-MEL-28 melanoma = system: SK-MEL-28 melanoma
SK-MEL-2 melanoma = system: SK-MEL-2 melanoma
SN12C renal = system: SN12C renal
UO-31 renal = system: UO-31 renal
TK-10 renal = system: TK-10 renal
ACHN renal = system: ACHN renal
CAKI-1 renal = system: CAKI-1 renal
A498 renal = system: A498 renal
CCRF-CEM leukemia = system: CCRF-CEM leukemia
MOLT-4 leukemia = system: MOLT-4 leukemia
SR leukemia = system: SR leukemia

Compound	growth (HT29 colon)	growth (SNB-75 CNS)	growth (SNB-19 CNS)	growth (U251 CNS)	growth (PC-3 prostate)	growth (SK-MEL-5 melanoma)	growth (UACC-62 melanoma)	growth (LOX IMVI melanoma)	growth (SK-MEL-28 melanoma)	growth (SK-MEL-2 melanoma)	growth (SN12C renal)	growth (UO-31 renal)	growth (TK-10 renal)	growth (ACHN renal)	growth (CAKI-1 renal)	growth (A498 renal)	growth (CCRF-CEM leukemia)	growth (MOLT-4 leukemia)	growth (SR leukemia)
Cc1cc(=O)[nH]c(N/N=C/c2ccccc2O)n1	46.1%	89%	76.9%	45.9%	67.4%	90.8%	92.3%	59.5%	86.3%	73.9%	86.2%	43.6%	97.3%	59.8%	82.3%	108%	35%	67.3%	26.8%
Nc1c(C(=O)Nc2ccccc2)sc2nc3c(cc12)C(O)CCC3 (configuration not stated)	6.61% (active)	36.6%	58.6%	23.9%	31.8%	42.4%	55.4%	47.5%	62.6%	37.8%	39.6%	49.4%	69.8%	48.2%	41.4%	-10.1% (active)		11.9%	7.36% (active)
Cn1c([N+](=O)[O-])cnc1/C=C1\Oc2ccccc2C1=O	-23.7% (active)	43.8%	-17.3% (active)	-12.6% (active)	-21.4% (active)	-94.1% (active)	-90% (active)	-50.2% (active)	-25.9% (active)	-53.3% (active)	-18.2% (active)	-39.3% (active)	-28.8% (active)	3.1% (active)	-23% (active)	-3.16% (active)	2.77% (active)		9.62% (active)
COc1cc(/C=C\c2cc(OC)c(OC)c(OC)c2)cc(NS(=O)(=O)c2ccc(Cl)cc2)c1OC	5.17% (active)	49.1%	58.4%	20.5%	13.7%	24.3%	39.3%	35.8%	70.8%	17.8%	27.2%	35.9%	55.2%	39%	37.1%	-5.88% (active)			14.4%
COc1cc(-c2cc(/C=C3\C(=O)Nc4ccccc43)[nH]n2)cc(OC)c1OC	55.7%	44.5%	65.8%	56.1%	19%	-57% (active)	-11.1% (active)	38.6%	59.8%	27.5%	53.7%	37.2%	68.1%	51.1%	25.4%	46.5%		6.03% (active)	34.1%
N=C(N)c1ccc(-c2ccc(-c3cccs3)o2)cc1	-26.5% (active)	40.6%	73.7%	12.4%	50.5%	44.6%	67.7%	12.2%	47.6%	-7.14% (active)	54.5%	65.9%	96.5%	62.7%	37.8%	33.5%	19.9%	-2.16% (active)	-24.5% (active)
O=S(=O)(Nc1ccccn1)c1ccc(N=Nc2ccc(O)c3ncccc23)cc1	79.5%	-6.04% (active)	12%	0.16% (active)	-5.46% (active)	-4.96% (active)	-4.64% (active)	13.7%	33.9%	-30.1% (active)	5.49% (active)	-24.1% (active)	-1.22% (active)	-1.83% (active)	-4.15% (active)	-11.5% (active)		4.77% (active)	0.457% (active)

— PubChem BioAssay (NCI)
